# Shown are actives, neighbours in structure and some others; about 3.3% of the full set was active somewhere.
# NOD2 RIPK2 PPI – NOD2-RIPK2 binding disruptors in cells, primary screen, fluorescence, CHO cells, BLA complementation; hit rate 0.38% among 360,000; inhibition, % at 4.98 µM; CCF4 ratio; AID 624267, 2012; in the data active = inhibition above about 21%
# rCAG RNA binder – binders of r(CAG) RNA repeats, primary screen, biochemical, fluorescence. r(CAG) RNA repeat, TO-PRO-1 dye displacement fluorescence. inhibition, % at 3 µM. hit rate 1.3% among 370,000;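 active = inhibition above the plate cutoff, the mean of all test compounds on that plate plus 3 SD, cut at about 35% in these data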;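 note: higher means more dye released from RNA so lower well fluorescence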
# ABHD5-PLIN5 inh – ABHD5-PLIN5 interaction inhibitors, primary screen, cell lysate, split luciferase complementation, luminescence | hit rate 0.78% among 360,000 | Perilipin-5 (Homo sapiens) + 1-acylglycerol-3-phosphate O-acyltransferase ABHD5 (Homo … | Split G. princeps luciferase complementation, 4 h | AID 602281, 2012 | inhibition, % at 4 µM;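 active = inhibition above the mean inhibition across every tested compound plus 3 SD, cut at about 22% in these data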
# TLR4 MyD88 comp – inhibitors of TLR4-MyD88 association in cells, primary screen, cell-based, HeLa CL3-4, BLA complementation, FRET ratio | Toll-like receptor 4 (Homo sapiens) + Myeloid differentiation primary response protein … | HeLa CL3-4 TLR4/MyD88 BLA complementation | hit rate 0.18% among 200,000 | inhibition, % at 8.4 µM; in the data active = inhibition above about 25%
# TLR9-MyD88 inh – inhibitors of TLR9-MyD88 association in cells, primary screen, cell-based, CHO, BLA complementation, fluorescence; Toll-like receptor 9 (Homo sapiens) + Myeloid differentiation primary response protein …; CCF4 FRET ratio; inhibition, % at 4.98 µM; hit rate 0.21% among 340,000; AID 504734, 2011;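 active = inhibition above the mean over all tested compounds plus 3 SD, cut at about 21% in these data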
# PRMT1 inh – PRMT1 methyltransferase inhibitors, primary screen, biochemical, fluorescence polarization; Protein arginine N-methyltransferase 1 (Homo sapiens), Q99873; recombinant PRMT1, activity-based probe fluorescence polarization; inhibition, % at 2.79 µM; hit rate 1.3% among 370,000;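 active = inhibition above about 21% made by adding two undisclosed values, limit read from the data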
# PRMT1 confirm – PRMT1 methyltransferase inhibitors, confirmation, biochemical, fluorescence polarization, triplicate; shares compounds with PRMT1 inh; recombinant His-PRMT1, activity-based probe fluorescence polarization; inhibition, % at 2.79 µM; hit rate 42% among 3,300;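 active = mean inhibition across replicates above the hit cutoff derived for the earlier primary screen, cut at about 22% in these data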
# A number is an active result; - = inactive; . = not tested or not shown.
SMILES,NOD2 RIPK2 PPI,rCAG RNA binder,ABHD5-PLIN5 inh,TLR4 MyD88 comp,TLR9-MyD88 inh,PRMT1 inh,PRMT1 confirm
O=C(COC(=O)c1cccc(S(=O)(=O)Nc2ccc(F)cc2)c1)NCCN1C(=O)CSC1=O,-,-,-,.,-,-,.
CCOCCCNC(=O)C(NC(=O)Cc1cccs1)c1ccc(OC)cc1 (stereo not given),-,-,-,-,-,-,.
CC1CCN(C2CC(=O)N(c3ccc(Br)cc3Br)C2=O)CC1 (stereo not given),-,-,-,.,-,64,-
COc1ccccc1OC(=O)c1cc2ccccc2oc1=O,-,-,-,.,-,-,.
Fc1ccc(N=c2ssnc2Cl)c(F)c1,-,-,-,-,-,44,41
CCSS(=O)(=O)c1cccc2cccnc12,-,-,-,.,.,93,98
COc1cc(CN(C)C(=O)C2CCN(S(=O)(=O)c3cccs3)CC2)ccc1OC(F)F,-,-,-,.,-,-,.
Cc1cccc(C)c1NC(=O)CN1C(=O)NC(C)(C2CC2)C1=O (stereo not given),-,-,-,.,-,-,.
COc1cccc(C(=O)NC2C(=O)N3C(C(=O)O)=C(COC(C)=O)CSC23)c1 (stereo not given),-,-,-,.,-,29.1,33.6
COc1ccccc1Cc1c(-c2ccco2)nc2ccc(Br)cn12,-,-,42.0,.,.,31.4,26.2
C=CCNC(=O)c1ccsc1N,-,-,-,.,.,27,-
CC(C)(C)n1nnnc1C(c1ccccc1)N1CCN(c2ccccc2)CC1 (stereo not given),-,-,-,.,.,-,.
O=C(CCC(=O)NNC(=O)c1ccccc1[N+](=O)[O-])NCc1ccccc1,-,-,-,-,.,-,.
CCOC(=O)Nc1ccc2c(c1)N(C(=O)CCN1CCOCC1)c1ccccc1S2,-,-,-,-,-,-,.
O=C1[C@@H](Oc2ccccc2)[C@@H](c2cccnc2)N1c1ccccc1,-,-,-,.,-,-,.
COCCCNC(=O)CCC(=O)NNc1nc2ccccc2c2nc(C)nn12,-,-,-,-,-,-,.
CN(C(=O)C=Cc1ccccc1)c1ccccc1,-,-,-,.,-,-,.
COc1ccc2c(c1)-c1ccccc1S(=O)(=O)N(C)C2,-,-,-,.,-,29.9,-
C=CCN1C(=O)/C(=C\c2ccc(Oc3nc(N4CCOCC4)nc(N4CCOCC4)n3)c(OC)c2)SC1=S,-,-,-,-,-,-,.
Cc1[nH]nc2c1C1(CCN(Cc3ccccc3)CC1)C(C#N)=C(N)O2,-,-,-,-,-,34,-
CC(C)(C)c1cc(C(=S)N2CCN(CCO)CC2)cc(C(C)(C)C)c1O,-,-,-,-,-,27,-
Cc1ccc(CNS(=O)(=O)NCc2cccs2)cc1,-,-,-,-,-,-,.

# High-throughput results as filed in PubChem BioAssay.
